In the library only some 2.8% were active in any assay of this set; here they are far more common.
HTRA1 inhibitor = blocks human HTRA1 serine peptidase. inhibition, % at 5.96 µM. hit rate 0.5% among 340,000. recombinant HTRA1, FP-rhodamine activity-based probe, fluorescence polarization. Q92743; in the data active means inhibition above about 36%;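 further: 0% = enzyme with DMSO and 100% = wells lacking enzyme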
PAFAH2 inh = inhibitors of human PAFAH2 | inhibition, % at 3.39 µM | Q99487 | recombinant PAFAH2, FP-rhodamine activity probe, fluorescence polarization | hit rate 0.99% among 340,000;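 active means inhibition above the mean over all tested compounds plus 3 SD, cut at about 30% in these data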;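 further: inhibitors block probe labeling of enzyme so polarization drops; 0% = enzyme with DMSO and 100% = wells lacking PAFAH2 protein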
pPAFAH FP inh = inhibitors of human plasma PAF acetylhydrolase (pPAFAH). inhibition, % at 3.39 µM. recombinant pPAFAH, FP-rhodamine probe fluorescence polarization. Q13093. hit rate 1.5% among 330,000;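 active means inhibition above the mean inhibition across the screen plus 3 SD, cut at about 25% in these data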;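 further: inhibitors block binding of the rhodamine activity-based probe so polarization drops; 0% = enzyme with DMSO and 100% = wells lacking pPAFAH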
PAFAH1B2 inh = blocks human PAF acetylhydrolase 1b catalytic subunit 2 | AID 492953 | hit rate 1.2% among 340,000 | recombinant PAFAH1B2, FP-rhodamine activity probe, fluorescence polarization | P68402 | inhibition, % at 3.39 µM;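 active means inhibition above the mean of all tested compounds plus 3 SD, cut at about 24% in these data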;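 further: 0% = enzyme with DMSO and 100% = wells lacking PAFAH1B2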
PAFAH1B3 FP inh = blocks human PAF acetylhydrolase 1B catalytic subunit 3 | Q15102 | recombinant PAFAH1B3, FP-rhodamine probe, fluorescence polarization | inhibition, % at 3.39 µM | hit rate 0.28% among 340,000 | AID 492972;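 active means inhibition above the screen-wide average of all tested compounds plus 3 SD, cut at about 25% in these data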;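 further: 0% = enzyme with DMSO only and 100% = wells lacking PAFAH1B3 protein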
DAGLB inhibitor = diacylglycerol lipase beta (human) inhibition; Q8NCG7; AID 504411; hit rate 0.059% among 340,000; HEK293T DAGLB membrane lysate, EnzChek fluorogenic substrate; inhibition, % at 5.17 µM; in the data active means inhibition above about 34%;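 further: 0% = enzyme with vehicle and 100% = wells lacking enzyme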
Target sequence (Q8NCG7 whole entry, looked up): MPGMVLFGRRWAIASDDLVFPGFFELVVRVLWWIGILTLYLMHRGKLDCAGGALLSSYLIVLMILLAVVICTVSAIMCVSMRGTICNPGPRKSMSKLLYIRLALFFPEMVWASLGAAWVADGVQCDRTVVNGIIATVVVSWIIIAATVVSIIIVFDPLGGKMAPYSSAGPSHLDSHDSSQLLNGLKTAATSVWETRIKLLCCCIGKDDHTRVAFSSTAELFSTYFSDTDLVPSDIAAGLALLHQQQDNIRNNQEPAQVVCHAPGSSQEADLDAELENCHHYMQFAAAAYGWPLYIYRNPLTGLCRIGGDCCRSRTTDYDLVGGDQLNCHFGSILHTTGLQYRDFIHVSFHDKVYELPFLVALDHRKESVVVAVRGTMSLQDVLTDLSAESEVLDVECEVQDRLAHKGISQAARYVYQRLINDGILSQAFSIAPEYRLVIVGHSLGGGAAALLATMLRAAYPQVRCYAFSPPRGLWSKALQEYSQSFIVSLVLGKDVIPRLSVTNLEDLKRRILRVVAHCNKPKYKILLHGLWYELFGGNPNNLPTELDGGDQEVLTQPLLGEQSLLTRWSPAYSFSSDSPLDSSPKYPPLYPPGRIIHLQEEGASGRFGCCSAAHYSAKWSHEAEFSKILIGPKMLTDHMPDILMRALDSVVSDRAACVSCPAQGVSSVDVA
PAFAH2 confirm = PAFAH2 (human) inhibition, confirmed | shares compounds with PAFAH2 inh | AID 493030 | recombinant PAFAH2, FP-rhodamine activity probe, fluorescence polarization | hit rate 65% among 2,300 | inhibition, % at 3.39 µM;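 active means mean inhibition over three repeats above a set limit taken from the earlier primary screen, cut at about 30% in these data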;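 further: inhibitor blocks binding of rhodamine activity probe so polarization falls; 0% = enzyme with DMSO and 100% = wells lacking PAFAH2 protein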
* marks the source's active call; other numbers are inactive results; . = no result shown.

SMILES	HTRA1 inhibitor	PAFAH2 inh	pPAFAH FP inh	PAFAH1B2 inh	PAFAH1B3 FP inh	DAGLB inhibitor	PAFAH2 confirm
Cc1nc(C)n(C(C)CNC(=O)c2cccc(Br)c2)n1 (stereo not given)	4	-6	.	4	13	-1	.
O=C1Cc2cc(S(=O)(=O)NCc3ccc(F)cc3)ccc2N1	-16	-8	-4	3	2	-3	.
COc1ccc(Cl)cc1/C=C/c1ccc2cccc(O)c2n1	9	-7	2	-1	3	-8	.
Cc1cc(NC(=O)Cn2nc([N+](=O)[O-])c(Br)c2C)no1	-1	7	-4	7	7	1	.
CN1C(=O)c2ccccc2CC12c1ccccc1C(=O)N2C (stereo not given)	1	.	.	.	.	-2	.
O=C(COC(=O)c1ccc(O)cc1)NC(c1ccccc1)c1ccccc1	-16	46*	17	10	1	-1	36*
Cc1ccc(N2CCN(S(=O)(=O)N3CCOCC3)CC2)cc1C	9	1	4	7	11	0	.
CCOc1ccc(NC(=O)COC(=O)C2CC2C)cc1 (stereo not given)	5	60*	12	3	5	-1	47*
CCCNC(=O)c1ccc2c(=O)c(O)c(-c3ccc(F)cc3)[nH]c2c1	15	11	13	14	25	6	.
Cc1ccccc1-c1nc2sc(C)c(C)c2c(=O)o1	-13	68*	0	-3	4	-25	54*
CSCCC(NC(=O)C1CCC(C)CC1)C(=O)NCCN1CCC(C)CC1 (stereo not given)	-2	0	1	3	4	-3	.
CCNc1ccc(C(=O)OCC(=O)NC(=O)NCC(C)C)cc1[N+](=O)[O-]	12	33*	0	3	8	2	27
Cc1c(C(=O)OCC(=O)Nc2ccc3c(c2)OCO3)cccc1[N+](=O)[O-]	-3	72*	4	6	-4	-2	64*
CSCCC(NC(=O)CCNC(=O)c1ccccc1Cl)c1nc2ccccc2[nH]1 (stereo not given)	2	-7	-3	-1	5	0	.
COc1ccc(C(=O)OCC(=O)Nc2ccccc2)cc1[N+](=O)[O-]	2	71*	8	7	3	1	73*
O=C(COC(=O)c1cccc(S(=O)(=O)N2CCCCC2)c1)NC1CCCCC1	3	77*	6	2	11	-1	76*
COc1ccccc1NC(=O)NNC(=O)c1ccc(-c2ccccc2)cc1	-17	0	1	2	11	0	.
N#Cc1ccccc1NC(=O)COC(=O)c1ccc2c(c1)OCO2	-9	62*	4	4	8	-5	53*
N#Cc1c(-c2ccccc2)nc(SCC(=O)NC2CCCCC2)[nH]c1=O	-6	-4	1	8	5	6	.
Cc1ccccc1NC(=O)Cc1nnc(N)s1	-1	6	-8	5	-3	0	.
Cc1cc(N2CCN(C(=O)c3ccco3)CC2)c2ccccc2n1	4	4	2	-1	4	-1	.
Cc1ccc(S(=O)(=O)N2CCCCC2)cc1NC(=O)COC(=O)Cc1c(F)cccc1Cl	18	3	6	1	2	-3	.
CCN(CC)S(=O)(=O)c1cc(C(=O)OCC(=O)Nc2cccc(C)c2C)ccc1F	-4	24	23	0	10	-8	.
COc1ccc(C(c2c(C)[nH]n(C(N)=S)c2=O)C(C#N)C#N)cc1 (stereo not given)	1	0	-1	2	-1	4	.
CCCc1cc(=O)oc2cc(C)cc(OCC(=O)N[C@@H](CSCc3ccccc3)C(=O)O)c12	-8	5	17	2	-3	4	.
SMILES	HTRA1 inhibitor	PAFAH2 inh	pPAFAH FP inh	PAFAH1B2 inh	PAFAH1B3 FP inh	DAGLB inhibitor	PAFAH2 confirm
Cc1ccc(C(=O)O/N=C(/c2nonc2N)N(C)C)cc1	-2	51*	21	0	8	-2	41*
O=C(CCNC(=O)c1ccccc1)OCC(=O)c1ccccc1	1	33*	0	7	4	-2	5
CN(C(=O)c1ccccc1C(=O)OCC(=O)Nc1ccc(OC(F)F)cc1)c1ccccc1	-3	65*	15	-3	3	1	56*
CN(C)S(=O)(=O)c1ccc(C(=O)N2CCN(S(=O)(=O)c3ccc4c(c3)OCCO4)CC2)cc1	11	45*	.	-1	0	-4	41*
O=C(COC(=O)/C=C/c1ccccc1[N+](=O)[O-])NC1CC1	7	36*	20	7	-4	2	23
O=C(COC(=O)C12CC3CC(CC(O)(C3)C1)C2)Nc1ccc(OC(F)F)cc1	-1	45*	.	4	10	1	29
COc1ccc(C(=O)OCC2CC(c3ccccc3)N(C)O2)cc1 (stereo not given)	-2	56*	11	3	13	-4	45*
O=Cc1ccc(OC(=O)CCCCC(=O)Oc2ccc(C=O)cc2)cc1	6	34*	-2	4	0	-3	2
O=c1c2c3c(sc2nc2n1N=C(c1cccs1)CS2)CCCC3	3	5	-10	-6	9	1	.
CCC(=O)Nc1ccc(C(=O)OCc2ccc(Cl)c(Cl)c2)cc1	-11	36*	0	-2	-2	-5	47*
CN(CC(=O)Nc1cccc(Cl)c1)S(=O)(=O)c1ccc2[nH]c(=O)oc2c1	-1	4	5	5	5	4	.
Cc1ccccc1OCCn1c(C)nc2ccccc21	1	-8	2	9	15	-4	.
COC(=O)CS(=O)(=O)c1cccc2cccnc12	4	-4	0	-1	-2	1	.
Cc1ccc(S(=O)(=O)N2CCN(C(=O)c3ccc4nc[nH]c4c3)CC2)cc1	4	6	8	4	2	2	.
CS(=O)(=O)NCCCCCCNS(C)(=O)=O	4	9	6	3	1	0	.
COc1cc(C(=O)NNC(=S)NC(=O)c2ccc(F)cc2)cc(OC)c1OC	1	51*	7	9	5	0	23
O=C(O/N=C1/CCCc2occc21)c1ccc(F)cc1	2	15	10	6	5	-2	.
COc1ccc(NC(=O)C(Cl)=C(Cl)Cl)cn1	-2	-4	.	1	5	0	.
O=C(COC(=O)c1cccs1)Nc1cc(S(=O)(=O)N2CCOCC2)ccc1Cl	7	53*	1	2	-2	-2	38*
O=C1OC(c2ccc3c(c2)OCO3)N(C(=O)c2ccc(Cl)c(Cl)c2)c2ccccc21 (stereo not given)	-11	48*	-11	5	0	6	47*
Cc1cc(C(=O)OCC(=O)Nc2ccc(F)c(F)c2F)c(C)o1	0	52*	9	6	3	-7	50*
COc1cc(/C=C2\C(=O)ON=C2c2ccc(Cl)cc2)ccc1O	.	.	2	.	.	.	.
CC(C)=CC(=O)OCC(=O)Nc1cccc([N+](=O)[O-])c1	5	76*	-2	2	2	-1	75*
